Assay outcomes as filed in PubChem BioAssay.
Tg IFNy HTS: T. gondii growth inhibition with IFN-gamma, primary screen, cell-based; Toxoplasma gondii growth in IFN-gamma-treated host cells; stronger effect = lower value; activity change, negative = inhibition, % (no concentration beside the values); 69,000 tested, 3.8% active; in the data active = activity change below about -70%, passing the limit was not always enough;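 also: host cells are HeLa cells infected with Toxoplasma gondii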
Starred values were filed as active, the others as inactive; ! = a repeat was not active. The entries come from a sample that favours hits as a whole.

Results for COc1ccc(CC(=O)Nc2ccc(-c3nc(Cn4cccn4)c(C)o3)cc2)cc1 ?
Tg IFNy HTS: -59

Results for Cn1c(=O)sn(-c2cccc3ccccc23)c1=O ?
Tg IFNy HTS: 162

Results for CC1=CC(C)(C)N(C(=O)c2ccccc2)c2ccc(OC(=O)c3ccccc3)cc21 ?
Tg IFNy HTS: -51

Results for C=CC(=O)Nc1cccc(Oc2nc(Nc3ccc(N4CCN(C)CC4)cc3OC)ncc2Cl)c1 ?
Tg IFNy HTS: -67

How did Cc1ccc(NC(=O)c2ccc3ccc(N4CCN(C)CC4)n3c2)cc1C do in these assays?
Tg IFNy HTS: -73*

Results for Cc1ccc(N2CCc3ncnc(OC(C)C)c3CC2)nn1 ?
Tg IFNy HTS: -1

What do the screens show for `CCCCN(C)C(=O)c1ccc2ccc(N3CCN(CC4CC4)CC3)n2c1`?
Tg IFNy HTS: 20

Results for CCOCC1CC2(CCN(C(=O)COc3ccc(F)cc3)CC2)CO1 (centres undefined) ?
Tg IFNy HTS: 58

What do the screens show for `CCCCC1C=CCN1C(=O)CCc1ccc(O)cc1` (centres undefined)?
Tg IFNy HTS: 2

What do the screens show for `CC(C)(C)c1ccc(S(=O)(=O)N2CCc3nc(-c4ccccc4)sc3C2)cc1`?
Tg IFNy HTS: 8

What do the screens show for `COC(=O)c1sccc1Oc1nccnc1C#N`?
Tg IFNy HTS: 37

How did COCCn1cncc1CN1CCCC1c1nc2ccc(F)cc2[nH]1 (centres undefined) do in these assays?
Tg IFNy HTS: -12

Results for CCn1c(=O)c(C(=O)Nc2ccccc2OC)c(O)c2ccccc21 ?
Tg IFNy HTS: 70

What do the screens show for `Clc1ccc(Sc2nc3ccccc3nc2Sc2ccc(Cl)cc2)cc1`?
Tg IFNy HTS: 17

Results for C[C@@H]1CN([C@@H](C)CO)C(=O)c2cc(C#Cc3ccccc3)cnc2O[C@@H]1CN(C)C(=O)c1ccccc1 ?
Tg IFNy HTS: -64

Results for COc1ccc(C(=O)N2CCc3c([nH]c4ccccc34)C2c2ccc(F)cc2)cc1OC (centres undefined) ?
Tg IFNy HTS: -32

How did COc1ccc(F)c(F)c1-c1nccn1-c1ccc(-n2cncn2)cc1 do in these assays?
Tg IFNy HTS: 0

What do the screens show for `COc1ccc(-c2ccnc(SC)n2)cc1`?
Tg IFNy HTS: -82*

How did O=C(c1ccccc1)N1CCc2c([nH]c3ccccc23)C1c1cccnc1 (centres undefined) do in these assays?
Tg IFNy HTS: 85

How did Cc1cnc(CNC(=O)c2c(=O)c3ccc(N4CCCN(C)CC4)nc3n3c2sc2ccccc23)cn1 do in these assays?
Tg IFNy HTS: -81*

How did N#Cc1cccc(-c2ccc(C3[C@@H]4CN(C(=O)c5ccc6c(c5)OCO6)C[C@H]3N4)cc2)c1 (some centres undefined) do in these assays?
Tg IFNy HTS: -75*!

What do the screens show for `CC(c1nncn1C)n1cc(-c2ccc3c(c2)Cc2ccccc2-3)nn1` (centres undefined)?
Tg IFNy HTS: 68

Results for O=C(O)c1cccc(CC2CCN(C(=O)Cc3cccnc3)CC2)c1 ?
Tg IFNy HTS: -51

What do the screens show for `Cc1nc(C(C)n2cc(-c3sccc3C)nn2)cs1` (centres undefined)?
Tg IFNy HTS: -16

Results for CC1(C)CC(=O)c2c(C(F)(F)F)nn(-c3ccc(C(N)=O)c(NC4CCC(OC(=O)CN)CC4)c3)c2C1 (centres undefined) ?
Tg IFNy HTS: -76*

Results for COc1ccc(CNC(=O)C[C@H]2CC[C@H](NC(=O)CN(C)C)[C@@H](CO)O2)cc1 ?
Tg IFNy HTS: 33

How did CCc1[nH]c2c(CNc3cc(N4CCOCC4)ncn3)cc(C)cc2c1C do in these assays?
Tg IFNy HTS: -5

Results for COc1ccc(C#Cc2ccc3c(c2)[C@H]2[C@H](CCN2C(=O)Nc2ccc(C(F)(F)F)cc2)[C@H](CO)N3C)cc1 ?
Tg IFNy HTS: 7

Results for Nc1c(-c2nnc(-c3ccccc3)o2)sc2nc(-c3ccccc3)cc(-c3ccccc3)c12 ?
Tg IFNy HTS: -87*

How did Clc1ccc(/C=C/c2nc3cc(-c4ccccc4)ccc3o2)cc1 do in these assays?
Tg IFNy HTS: 6

Results for COc1cccc(OC)c1C(=O)NCCc1sc(-c2cccc(F)c2)nc1C ?
Tg IFNy HTS: 69

What do the screens show for `O=C(C1CC2(CCNCC2)CN1)N(CCc1ccccc1)Cc1cccnc1` (centres undefined)?
Tg IFNy HTS: 169

Results for CCN(CC)CCNC(=O)c1c(C)[nH]c(/C=C2\C(=O)Nc3ccc(F)cc32)c1C ?
Tg IFNy HTS: -75*

How did O=C(NCCO)c1cc(-c2cnc(N3CCOCC3)nc2)cn1CC1CC1 do in these assays?
Tg IFNy HTS: -35

Results for CN1CCN(CCC2CCCCN2)CC1 (centres undefined) ?
Tg IFNy HTS: 17

Results for CCOc1ccccc1OCC1CNCCO1 (centres undefined) ?
Tg IFNy HTS: 32

Results for COc1ccc(-c2nnn(CC(=O)Nc3ccc(C)cc3)n2)cc1 ?
Tg IFNy HTS: -97*

How did C=CC1CN2CCC1CC2[C@@H](O)c1ccnc2ccc(OC)cc12 (some centres undefined) do in these assays?
Tg IFNy HTS: -60

Results for Cc1ncsc1C(=O)NC(Cc1cc(=O)[nH]c(-c2ccccn2)n1)c1ccc(F)cc1 (centres undefined) ?
Tg IFNy HTS: -15

How did CCN1c2cc(C)ccc2-n2cccc2C12CCN(C(=O)Nc1cc(OC)ccc1OC)CC2 do in these assays?
Tg IFNy HTS: -111*

Results for COC(=O)c1c(NCCc2c[nH]c3ccccc23)c2cc(F)ccc2[nH]c1=O ?
Tg IFNy HTS: -99*

How did COc1ccc2c(c1O)Cc1ccccc1C2=O do in these assays?
Tg IFNy HTS: 49

Results for CCc1cc2c(=O)n(Cc3cc(=O)[nH]c(N4C[C@@H](C)O[C@@H](C)C4)n3)cnc2s1 ?
Tg IFNy HTS: 18

How did N#Cc1c(Cl)cccc1Oc1ccc(-c2ccn[nH]2)cc1 do in these assays?
Tg IFNy HTS: -2

How did O=C1NC(=O)[C@@H](c2cn3c4c(cccc24)CCC3)[C@@H]1c1c[nH]c2ccccc12 do in these assays?
Tg IFNy HTS: -40

Results for Cc1ccc(S(=O)(=O)N2Cc3c(CN(C)C)nn(C)c3C2)cc1 ?
Tg IFNy HTS: -67

What do the screens show for `CCc1nnc(NC(=S)NC(=O)c2ccc(-c3ccccc3)cc2)s1`?
Tg IFNy HTS: 245

How did CC(C)N(CCCc1ccccc1)C(=O)c1ccc[nH]1 do in these assays?
Tg IFNy HTS: -8

Results for COC(=O)c1ccc(C(=O)OC)c(NC(=O)C(C)C)c1 ?
Tg IFNy HTS: 6

What do the screens show for `O=C(NCCc1csc(-c2ccc(F)cc2)n1)C12CC3CC(CC(C3)C1)C2`?
Tg IFNy HTS: -11

Results for Cc1cccc(NC(=O)N2CCN(Cc3nc(-c4ccccc4C)oc3C)CC2)c1 ?
Tg IFNy HTS: -49

Results for CCN(C(=O)CC(=O)Nc1cc(C)cc(C)c1)C1CCOC(C)(C)C1 (centres undefined) ?
Tg IFNy HTS: -8
